Measured values as given in PubChem BioAssay (NCATS).
Results filed as inconclusive are left out. A call without a number means that no potency is given here. Calls of active or inactive are those of the source. The call rests on the fitted dose curve; in most records, active means well fitted inhibition curve with a large enough effect; inconclusive means small, poorly fitted or top-dose-only effect; inactive means flat fitted curve, though single readings scatter.

Columns and labels:
Assay in all cases: qHTS profiling for inhibitors of Plasmodium falciparum proliferation (AID 504749); further: nearly all actives have a fitted effect of over 60% in size
Settings in all cases: P. falciparum in erythrocytes, SYBR Green DNA, 72 h; series mostly up to 28.7 µM
[1] = system: C2A
How it was run: (§1)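 SYBR Green fluorescence (ex 485 nm, em 535 nm) reports parasite DNA after 72 h compound exposure of infected red cells at 0.3% parasitemia, 2.5% hematocrit; signal normalized to 0.29 uM artemisinin and vehicle wells.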

[2] = system: CP185
How it was run: as §1

[3] = system: CP191
How it was run: as §1

[4] = system: CP211
How it was run: as §1

[5] = system: CP217
How it was run: as §1

[6] = system: CP237
How it was run: as §1

[7] = system: CP238
How it was run: as §1

[8] = system: CP250
How it was run: as §1

[9] = system: CP252
How it was run: as §1

[10] = system: CP256
How it was run: as §1

[11] = system: CP265
How it was run: as §1

[12] = system: CP329
How it was run: as §1

[13] = system: DIV30
How it was run: as §1

[14] = system: ECU
How it was run: as §1

[15] = system: HB3
How it was run: as §1

[16] = system: P93_24
How it was run: as §1

[17] = system: PC15
How it was run: as §1

[18] = system: PC26
How it was run: as §1

[19] = system: SC27B
How it was run: as §1

[20] = system: TAB113
How it was run: as §1
Potency means the concentration at half of the fitted maximal effect.

Row | SMILES | Potency [1] | Potency [2] | Potency [3] | Potency [4] | Potency [5] | Potency [6] | Potency [7] | Potency [8] | Potency [9] | Potency [10] | Potency [11] | Potency [12] | Potency [13] | Potency [14] | Potency [15] | Potency [16] | Potency [17] | Potency [18] | Potency [19] | Potency [20]
1 | CC(C)(C)c1ccc(CN2CCN([C@H](c3ccccc3)c3ccc(Cl)cc3)CC2)cc1 | 10 µM (active) | 10 µM (active) | 10 µM (active) | inactive | 8.91 µM (active) | 7.94 µM (active) | 8.91 µM (active) | 8.91 µM (active) | 11.2 µM (active) | 10 µM (active) | 12.6 µM (active) | inactive | inactive | 10 µM (active) | 8.91 µM (active) | 11.2 µM (active) | 11.2 µM (active) | inactive | 10 µM (active) | 6.31 µM (active)
2 | O=C(O)[C@@H](O)[C@@H](O)[C@H](O)C(=O)CO | inactive | inactive | inactive | inactive | inactive | inactive | inactive | inactive | inactive | inactive | inactive | inactive | inactive | inactive | inactive | inactive | inactive | inactive | inactive | inactive
3 | CC1(C)S[C@@H]2[C@H](NC(=O)Cc3ccccc3)C(=O)N2[C@@H]1C(=O)O | inactive | inactive | inactive | inactive | inactive | inactive | inactive | inactive | inactive | inactive | inactive | inactive | inactive | inactive | inactive | inactive | inactive | inactive | inactive | inactive
4 | C[C@H](CCC(=O)O)[C@H]1CC[C@@H]2[C@H]3[C@@H](C[C@@H](O)[C@]21C)[C@]1(C)CC[C@H](O)C[C@@H]1C[C@@H]3O | inactive | inactive | inactive | inactive | inactive | inactive | inactive | inactive | inactive | inactive | inactive | inactive | inactive | inactive | inactive | inactive | inactive | inactive | inactive | inactive
